Bioassay records: PubChem BioAssay, several laboratories
CYP2C19 act = activators of human cytochrome P450 2C19. recombinant CYP2C19, luciferin-H EGE luminescence; stronger effect = higher value; 0 = fully inhibited enzyme, 1 = untreated enzyme. activation factor at 5 µM. AID 1025. P33261. 96,000 tested, under 10 active;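 active = activation factor of at least 2 at 5 µM in the primary screen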
Cav3 T inh = blocks human Cav3.2 T-type calcium channel | O95180 | Cav3.2-expressing cells, Fluo-4 calcium fluorescence FDSS; stronger effect = lower value | B-score at 10 µM | hit rate 4% among 100,000 | AID 449739;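 active = single-dose well whose peak fluorescence ratio is a statistical outlier from its plate by either plate-standardised score or position-corrected B-score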
CYP2C19 inh = blocks human cytochrome P450 2C19 | P33261 | CYP2C19 Supersomes, luciferin-H EGE luminescence, 30 min | inhibition, % at 5 µM | hit rate 21% among 96,000 | AID 778;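 active = CYP2C19 inhibition above a set limit at 5 µM in the primary screen, cut at about 50% in these data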
CYP2C9 act = CYP2C9 (human) activation; AID 1024; recombinant CYP2C9, luciferin-H conversion, luminescence; stronger effect = higher value; factor 1 = untreated enzyme, 0 = blocked; activation factor at 5 µM; hit rate 1.4% among 96,000;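 active = activation factor of 2 or more for CYP2C9 at a 5 µM dose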
Target sequence (P11712 whole entry, looked up): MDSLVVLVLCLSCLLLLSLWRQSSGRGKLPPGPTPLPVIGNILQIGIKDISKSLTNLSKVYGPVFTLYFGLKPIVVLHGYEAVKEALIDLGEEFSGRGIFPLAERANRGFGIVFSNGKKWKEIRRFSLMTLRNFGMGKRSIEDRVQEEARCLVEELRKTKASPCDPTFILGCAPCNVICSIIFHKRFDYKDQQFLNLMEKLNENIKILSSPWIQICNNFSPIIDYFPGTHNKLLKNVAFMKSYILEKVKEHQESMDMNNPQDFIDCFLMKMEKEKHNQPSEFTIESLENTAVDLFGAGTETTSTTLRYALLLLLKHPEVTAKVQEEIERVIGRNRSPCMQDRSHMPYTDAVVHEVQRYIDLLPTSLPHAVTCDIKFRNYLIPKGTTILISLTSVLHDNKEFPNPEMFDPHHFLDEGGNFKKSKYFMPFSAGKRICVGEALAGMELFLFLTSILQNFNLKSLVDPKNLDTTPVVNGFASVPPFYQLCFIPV
CYP2C9 inh = human CYP2C9 inhibition; P11712; CYP2C9 Supersomes, luciferin-H conversion, luminescence; inhibition, % at 5 µM; hit rate 20% among 96,000; AID 777;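 active = blocking of liver enzyme CYP2C9 beyond about 50% at 5 µM, limit read from the data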
Of the large screens only hits and unclear results are named; the others gave an inactive call. Shown are actives, neighbours in structure and some others; about 27% of the full set was active somewhere.

CC(NC(=O)N(Cc1ccccc1)Cc1ccc2c(c1)OCO2)(C(F)(F)F)C(F)(F)F	CYP2C19 inh 86, CYP2C9 inh 93
COc1ccccc1N1CCN(S(=O)(=O)CC23CCC(CC2=O)C3(C)C)CC1 (stereo unspecified)	CYP2C19 inh 59.5
C=CCN=C(NC#N)SCCc1ccccc1	CYP2C19 inh 93.3, CYP2C9 inh 51.6
CSc1nnc(-c2cc3ccccc3cc2O)n1C	none
C=CCc1c(C)nc(C)nc1N/N=C/c1ccc(N(C)C)cc1	none
O=S(=O)(c1ccc(Br)s1)N1CCN(c2ccccn2)CC1	CYP2C19 inh 99.4, CYP2C9 inh 98.1
CCOC(=O)C1=C(C)OC(N)=C(C(=O)OCC)C1c1cccnc1 (stereo unspecified)	CYP2C19 inh 92.5, CYP2C9 inh 96.0
C/C=C1\C(OC2OC(CO)C(O)C(O)C2O)OC=C(C(=O)OC)C1CC(=O)OCC1C(C)C(OC(=O)CC2C(C(=O)OC)=COC(OC3OC(CO)C(O)C(O)C3O)/C2=C\C)CC1C(CO)CO (stereo unspecified)	none (no result: CYP2C19 act, CYP2C19 inh, CYP2C9 act, CYP2C9 inh)
C=C(c1ccc(OCCO)cc1)c1ccc(OCCO)cc1	none
O=C(CSc1ncn[nH]1)NCCOc1ccccc1	none
C=CCOc1c(Cl)cc(CNCCC)cc1Cl	CYP2C19 inh 59.0
C=C(C(=O)O)C1CCC2(C)CCCC(C)(O)C2C1 (stereo unspecified)	none (no result: CYP2C19 act, CYP2C19 inh, CYP2C9 act, CYP2C9 inh)
CC(C)(C)OC(=O)NCCCC[C@H](NC(=O)c1nc[nH]c1C(=O)N1CCc2ccccc2C1)C(=O)OC(C)(C)C	none (no result: CYP2C19 act, CYP2C19 inh, CYP2C9 act, CYP2C9 inh)
CCCn1c(CNC(=O)c2ccccc2)nc2ccccc21	CYP2C19 inh 61
COC(=O)c1ccccc1NC(=O)CSc1nnc(-c2cccnc2)n1C	none (no result: CYP2C19 act, CYP2C19 inh, CYP2C9 act, CYP2C9 inh)
O=S(=O)(c1ccc(F)cc1)n1ccc(-c2cccc(OCc3c(F)cccc3Cl)c2)n1	CYP2C9 inh 87.5
O=C(Nc1nnc(C23CC4CC(CC(C4)C2)C3)s1)c1ccc(N2C(=O)CCC2=O)cc1	none
COC(=O)c1cccc(NC(=O)Nc2ccc(Cl)c(Cl)c2)c1	none
COc1ccc(NC(C)=O)cc1NC(=O)CN1CCN(C(=O)c2ccco2)CC1	none
O=C(NCc1cccc(C(F)(F)F)c1)C1CC(c2ccccc2C(F)(F)F)=NO1 (stereo unspecified)	none (no result: CYP2C19 act, CYP2C19 inh, CYP2C9 act, CYP2C9 inh)
O=C(C1CCN(S(=O)(=O)c2cccc3nsnc23)CC1)N1CCCc2ccccc21	none
COC(=O)c1cccc(COC(=O)c2ccc(N(C)C)cc2)c1	none (no result: CYP2C19 act, CYP2C19 inh, CYP2C9 act, CYP2C9 inh)
COc1ccc(/C=N/NC(=O)c2nn(-c3ccc(C)c(C)c3)c(=O)c3ccccc23)cc1	CYP2C9 inh 64
CCOC(=O)C1=C(C)N=c2s/c(=C\c3ccc(OC(C)=O)c(OCC)c3)c(=O)n2C1/C=C/c1ccccc1 (stereo unspecified)	CYP2C9 inh 72 (no result: Cav3 T inh)
O=C(C1CCCN1S(=O)(=O)c1cccc2cccnc12)N1CCN(c2ccccc2)CC1 (stereo unspecified)	CYP2C9 inh 61
Cc1ccc2nc(NC(=O)CCNS(=O)(=O)c3ccc(Br)s3)sc2c1	none
CCOC(=O)c1oc2ccc(CNC(C)(C)C)c(Cl)c2c1C	none (no result: CYP2C19 act, CYP2C19 inh, CYP2C9 act, CYP2C9 inh)
CC(C)(C(=O)c1cccnc1)c1cccnc1	none (no result: CYP2C19 act, CYP2C19 inh, CYP2C9 act, CYP2C9 inh)
COc1ccc(CCn2c(N)c(S(=O)(=O)c3cccs3)c3nc4ccccc4nc32)cc1OC	none (no result: CYP2C19 act, CYP2C19 inh, CYP2C9 act, CYP2C9 inh)
COc1ccc(N2CCN(S(=O)(=O)c3ccc(Cl)c(C(F)(F)F)c3)CC2)cc1	none
C=CCSc1nnc(-c2cc3c(s2)-c2ccccc2CC3)o1	none
CC1=C(C(=O)OC(C)C)C(c2ccccn2)n2ncnc2N1 (stereo unspecified)	none
COc1ccc(N2CCN(c3nc4c(c(=O)n(C)c(=O)n4C)n3CCCc3ccccc3)CC2)cc1	none
CC(C)Oc1ccc(CSc2nnc3n(C)c(=O)c4c5c(sc4n23)CCCC5)cc1	none (no result: CYP2C19 act, CYP2C19 inh, CYP2C9 act, CYP2C9 inh)
Cc1ccc(-n2c(=O)[nH]cc(C(=O)N3CCc4ccccc43)c2=O)cc1C	none
CCCCC1CC(/C(C)=N/NC(N)=O)OC1=O (stereo unspecified)	none
Cc1nc(NCC2CCCO2)c2nnn(Cc3ccccc3Cl)c2n1 (stereo unspecified)	CYP2C19 inh 56, CYP2C9 act 2.2
CC(=O)c1sc(NC(=O)c2cc3c(C)nn(-c4ccccc4)c3s2)nc1C	none
Cc1ccc(S(=O)(=O)N2CCN(S(=O)(=O)N3CCOCC3)CC2)cc1C	CYP2C19 inh 50
N#CC1=C(N)Oc2cc(N)ccc2C1C1CCCCC1 (stereo unspecified)	CYP2C19 inh 84
CN(CC(=O)N1CCc2ccccc21)S(=O)(=O)c1cccc2cccnc12	none
CCOc1ccc(C2c3c(oc4cc(C)c(C)cc4c3=O)C(=O)N2CCCN(C)C)cc1OC (stereo unspecified)	CYP2C9 inh 56
Cc1cccn2c(=O)c(/C=C(\C#N)S(=O)(=O)c3ccccc3)c(N3CCC(C(N)=O)CC3)nc12	CYP2C9 inh 82
O=C(Cc1ccccc1)NCC1COc2ccccc2O1 (stereo unspecified)	none (no result: CYP2C19 act, CYP2C19 inh, CYP2C9 act, CYP2C9 inh)
CCOC(=O)N1CCC(Nc2ncnc3c2cnn3-c2ccc(Cl)cc2)CC1	none
CC(C)NCCOCCSc1ccc(Cl)cc1	none
COc1cccc(OC)c1OCC(O)CN1CCN(c2ccccc2)CC1 (stereo unspecified)	none
O=C(NCc1ccccc1)NC1(C(=O)N2CCN(c3ccccc3)CC2)CCCCC1	CYP2C19 inh 57
O=C(c1ccco1)N1CCN(c2ncnc3c2[nH]c2ccc(Br)cc23)CC1	CYP2C19 inh 96, CYP2C9 inh 90 (no result: Cav3 T inh)
Brc1ccc(-c2nc(N/N=C/c3cccnc3)c3ccccc3n2)cc1	CYP2C9 inh 64
CCN(CC)CCN1C(=O)C(O)=C(C(C)=O)C1c1ccccc1 (stereo unspecified)	none (no result: Cav3 T inh)
c1ccc(Cn2nnc3c(N4CCOCC4)ncnc32)cc1	CYP2C19 inh 75.8
CC1c2[nH]c3ccccc3c2CCN1S(C)(=O)=O (stereo unspecified)	CYP2C19 inh 98
O=C(C1CCN(S(=O)(=O)c2cccc3cccnc23)CC1)N1CCc2ccccc21	CYP2C9 act 2.1
O=C(Nc1c(C(=O)NCc2ccco2)cnn1-c1ccccc1)c1ccc(F)cc1	none
O=C(COC(=O)C12CC3CC(CC(C3)C1)C2)Nc1ncc(Cl)cc1Cl	CYP2C19 inh 79.2
O=C(COc1ccccc1Cl)NCc1ccco1	none
Cc1ccc(OCCn2c(C)c(/C=N/n3cnnc3)c3ccccc32)cc1	CYP2C19 inh 86, CYP2C9 inh 89
COc1ccc(CCn2c(N)c(C#N)c3nc4ccccc4nc32)cc1OC	CYP2C19 inh 97.9
Cn1nc(OC(=O)Nc2ccccc2)cc1C(F)(F)F	none
CC(C)CNC(=O)c1cccc(NC(=O)c2ccco2)c1	none
COc1ccc(N2CCN(C(=N)/C(C(C)=O)=C(\C)O)CC2)cc1	none
CCOC(=O)c1[nH]c(C)c(C(=O)NCc2cccnc2)c1C	none
O=C(Cc1ccc(-n2cccc2)cc1)NC1CCCCC1	CYP2C19 inh 55, CYP2C9 inh 69
CCCCOc1nc2ccccc2nc1C(C#N)C(=O)NC1CCCCC1 (stereo unspecified)	none (no result: Cav3 T inh)
CCOC(=O)c1oc2cccc(OC(C)=O)c2c1C	CYP2C19 inh 76.0
CC1(C)Cc2ccccc2-c2nnc(SCC(=O)Nc3nc4ccccc4s3)n21	none
O=S(=O)(c1ccccc1)N(Cc1ccccc1)c1ccccn1	CYP2C19 inh 66.9, CYP2C9 inh 56.8
CCOC(=O)c1cccc(NC(=O)CSc2nnc(COc3ccccc3)n2CC)c1	Cav3 T inh -6.09, CYP2C19 inh 57.8, CYP2C9 inh 62.6
Cc1ccc(S(=O)(=O)N(CCO)c2cc3c(s2)CCCC3)cc1	CYP2C19 inh 99.3
CCC(c1nnnn1C(C)(C)CC)N(CCN1CCOCC1)Cc1cc2cc(C)ccc2[nH]c1=O (stereo unspecified)	CYP2C19 inh 81.9 (no result: Cav3 T inh)
CSc1ccc(S(=O)(=O)NCCSc2ccccn2)cc1	none (no result: CYP2C19 act, CYP2C19 inh, CYP2C9 act, CYP2C9 inh)
